The whole screen tested about 4,800 compounds, of which about 420 (8.8%) showed an effect of 50% or more. Many of the other results were omitted from the sample, so strong results are more common in it than they were.

The test deals with Plasmodium falciparum. The experiment in a line: Confirmatory screen in NF54 nanoGlo assay, in single point, at 2uM, 72h. It is filed as functional, Erythrocyte. The note with it: timepoint 72 hour.
On to `Fc1ccc(-n2cc(CNCCC3CCN(c4ccncc4)CC3)cn2)cc1`, for which the % Inhibition (commonly the drop in the measured response relative to a control, in per cent) amounted to 88%.
The figure for `Cc1nc(-c2ccccn2)nc(NC2CCN(CC(F)F)CC2)c1C` is 35%.
Consider `O[C@H]1CCN(Cc2cccc(NCc3cn4ccnc4s3)c2)C1`, for which the “% Inhibition” value turned out to be 38%.
On to `CCNc1cc(C)nc(NCCNC(=O)Nc2cc(F)cc(F)c2)n1`, for which the “% Inhibition” value was 76%.
With `Cc1cc(F)ccc1N1CCC(NCCCNc2cccnc2)CC1` the figure was 18%; with `CCOc1ccc2nc(N3CCC(N4CCC([C@H](O)c5cccnc5)CC4)CC3)nc(C)c2c1`, 29%.
The figure for `OC1(c2ccc(Cl)cc2)CCN(C[C@@H]2CCCN3CCCC[C@H]23)CC1` is 73%; for `CCc1ccc2ncnc(NCCCN3CCN(CCO)CC3)c2c1` it is 43%; for `c1ccc(CN2CCC(CCNC[C@@H]3CCCN4CCCC[C@H]34)CC2)cc1` it is 61%.
Take `CC(C)CCOc1ccc2[nH]c(-c3cc(N4CCC[C@@H]4CS(C)(=O)=O)ccn3)cc2c1`: the “% Inhibition” value is reported as 99%.
With `Cc1cc(O)c(Cl)cc1-c1ccc2nccc(N)c2c1`, the “% Inhibition” value turned out to be 90%.
As for `NCC1(O)CCN(c2ccnc3cc(F)c(Cl)cc23)CC1`, the “% Inhibition” value was determined as 94%.
Turning to `Cc1cc(C)c(CN2CCN(C)CC2)cc1CNCCCn1ccnc1C`, the “% Inhibition” value is listed as 38%.
Take `COCCCN1CCC(Nc2ncnc3cc(C)c(C)cc23)CC1`: the “% Inhibition” value came to 97%.
`c1cncc(-c2ccc(CNC3CCN(Cc4cccs4)CC3)cc2)c1`: the “% Inhibition” value is 45%.
Regarding `Cn1cncc1[C@@H]1CNC[C@H]1CNC(=O)c1ccccc1NC1CCCCC1`, the “% Inhibition” value was 79%.
Consider `CCC1(NC(=O)c2cc(C)c3ccccc3n2)CCOCC1`, for which the “% Inhibition” value was determined as 10%.
With `C[C@H](Nc1nc(N)c2ccccc2n1)c1cccc(-n2cncn2)c1` the figure was 36%; with `COc1ccc(-c2cncc(C(=O)NCC3CCN(CCN(C)C)CC3)c2)cc1`, 94%.
With `CCOc1cc(C(=O)NC2CCN(CC3CCCC3)CC2)cc(-c2ccccc2)c1OC` the figure was 95%.
With `O=C(NCCN1CCCCC1)c1cccc(-c2cnc3ccc(F)cn23)c1` the figure was 26%; with `CN(C)CCN1CCC(CNCc2ccc3ncccc3c2)CC1`, 5%; with `c1ccc(CCC23CN(Cc4ccccn4)CC2CN(Cc2ccns2)C3)cc1` (stereo not drawn), 88%.
With `Cc1sc2nc(-c3ccccn3)nc(NCCc3nccn3C)c2c1-c1ccccc1`, the “% Inhibition” value stood at 71%.
As to `c1ccc(-c2ccnc(C3CCN(CC45CNCC4C5)CC3)n2)cc1` (stereo not drawn), the “% Inhibition” value is 94%.
As to `COCCN1CC[C@H](CNC2CCN(c3ncc4ccc(F)cc4n3)CC2)C1`, the “% Inhibition” value stood at 59%.
The figure for `CCCN1CCC(Nc2cc(C)nc3ccccc23)CC1` is 77%.
The figure for `Nc1ccnc(-c2cccc3[nH]ccc23)c1` is 6%; for `c1ccc(-c2nc3c(c(NCCNc4ncccn4)n2)CCC3)nc1` it is 25%; for `CN(C)Cc1cccc(CCNCc2csc(-c3ccc(C(F)(F)F)cc3)n2)c1` it is 74%.
Consider `Cc1cc(N2CCC(NCCCN3CCCc4ccccc43)CC2)nc(N)n1`, for which the “% Inhibition” value stood at 74%.
Take `N[C@H]1CC[C@@H](NC2CCN(c3ccc(F)c(F)c3)CC2)CC1`: the “% Inhibition” value came to 45%.
The figure for `Cc1cc(N2CCC(NCCc3c[nH]cn3)CC2)nc(-c2ccccc2)n1` is 17%; for `O=C1CN(C(=O)c2ccnc3ccccc23)CCN1Cc1ccccc1F` it is 53%; for `Cc1cc(C)c(-c2csc(Nc3ncnc4[nH]ncc34)n2)cc1C` it is 19%.
For the molecule `Cc1cc(NCCCN2CCC[C@H](O)C2)c2cc(F)ccc2n1`, the “% Inhibition” value is 28%.
For the molecule `CC1(N2CCC2)CCC(NC[C@H]2CCN(Cc3ccccc3)C2)CC1` (stereo partly drawn), the “% Inhibition” value is 66%.
For the molecule `O[C@H](COc1ccccc1CNCc1cc(-c2ccccc2)[nH]n1)CN1CCCCC1`, the “% Inhibition” value is listed as 80%.
With `c1ccc(CNc2ccc(-c3noc(C45CCCN(CCC4)C5)n3)cn2)cc1` the figure was 82%; with `COCCN1CC[C@H](CN(C)c2ccnc3cc(Cl)ccc23)C1`, 98%.
Consider `CCN(Cc1cnn(-c2cccc(Cl)c2)c1)CC1CCN(C2CCN(C)CC2)CC1`, for which the “% Inhibition” value is on record as 79%.
For `CNc1nc(N[C@H]2CCCN(Cc3ccc(Cl)cc3)C2)nc2c1CCC2`, the “% Inhibition” value came out at 79%.
With `COc1ccc2c(N3CC[C@H](CN4CCCC4)C3)ccnc2c1`, the “% Inhibition” value worked out at 99%.
On to `CCOc1ccc2nc(CN(CC)CC3CCN(C4CCN(C)CC4)CC3)ccc2c1`, for which the “% Inhibition” value is given as 82%.
`Cc1ccc2[nH]c(CNC[C@@H](CO)C3CCC3)cc2c1C`: the “% Inhibition” value was found to be 65%.
Turning to `COc1ccc(CNCc2cc3ccccc3[nH]2)cc1CN(C)C`, the “% Inhibition” value came to 59%.
Turning to `Cc1nc2ccc(CNC3CCN(c4ccc(F)c(F)c4)CC3)cc2[nH]1`, the “% Inhibition” value is 56%.
On to `OC[C@H](CNCc1cc2ccc(F)cc2[nH]1)c1ccccc1Cl`, for which the “% Inhibition” value was found to be 72%.
Regarding `Cc1ccc(-c2cc(C(=O)NC3CCN(C4CCN(C)CC4)CC3)n[nH]2)cc1C`, the “% Inhibition” value is given as 98%.
For `COc1ccc2cc(NC(=O)c3cc(-c4c(C)nn(C)c4C)[nH]n3)cnc2c1`, the “% Inhibition” value was determined as 73%.
For the molecule `Cc1cnccc1N1CCCN(Cc2ccccc2OCCN2CCN(C)CC2)CC1`, the “% Inhibition” value was found to be 99%.
As to `Clc1cccc(N2CC[C@H](CNC3CCN(Cc4ccco4)CC3)C2)c1`, the “% Inhibition” value was 66%.
Take `COc1ccc2nc(C)cc(NCc3cccc(NC(=O)c4ccco4)c3)c2c1`: the “% Inhibition” value is given as 96%.
On to `CN1CCN(CCOc2ccccc2CN(C)Cc2cc3cc(F)ccc3[nH]2)CC1`, for which the “% Inhibition” value was found to be 87%.
With `NC(=O)[C@]1(O)CCN(c2ccnc3ccc(Oc4ccccc4)cc23)C1`, the “% Inhibition” value turned out to be 29%.
Turning to `COCCN1CCC[C@H](CNCc2cnn(-c3ccc4ccccc4c3)c2)C1`, the “% Inhibition” value is recorded as 12%.
Consider `CN1CCN(CC2CCN(c3ccnc4ccccc34)CC2)CC1`, for which the “% Inhibition” value is 99%.
The figure for `CCNc1nc(C)cc(Nc2ccc(NC(=O)Nc3ccc(F)cc3F)cc2)n1` is 98%; for `Cn1cc(-c2cncc(C(=O)NC3CCN(c4cccc(F)c4)CC3)c2)cn1` it is 51%.
Regarding `Cc1cnccc1NCCNCc1ccc(OC(C)C)c(Cl)c1`, the “% Inhibition” value was 73%.
As for `Nc1nc(NCC2CCN(CCc3ccccc3)CC2)cc([C@H]2C[C@@H](N)C2)n1`, the “% Inhibition” value was 23%.
As for `COc1ccc(-c2cc(-c3ccccc3O)n([C@@H]3C(=O)Nc4ccc(Br)cc43)n2)cc1`, the “% Inhibition” value worked out at 31%.
`COCCNc1nc(N[C@@H](C)c2ccccc2)c2ccccc2n1`: the “% Inhibition” value amounted to 63%.
